Results from PubChem BioAssay AID1159580 (chemical genetic matrix, 2015).
Hit rate of the full screen: of about 5,500 compounds, about 2,000 (36%) were called active. About 18% were inconclusive and are not listed. Cut-off read from the data, not from the text of the source: active = normalized growth mostly below about 0.91 (no sharp cut-off); inconclusive = no clear call, values can overlap the other calls; inactive = mostly above about 0.92. The list shows a part of the results.

Experiment: chemical genetic growth profiling, strain panel (AID 1159580);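 note: tested at 20 µM; growth read once vehicle control cultures reached saturation at 30 °C; 1 = growth at the plate median or of vehicle wells; lower values mean less growth of the strain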
Details: growth OD

Measured: normalized growth

COC(=O)[C@]1(C)CCC[C@]2(C)c3ccc(C(C)C)cc3C(=O)CC12 (stereo partly drawn)
inactive: S. cerevisiae deletion strains, locus YJL187C, strain SWE1, hits give low values 0.956 | S. cerevisiae deletion strains, locus YJR043C, strain POL32, hits give low values 1.03 | S. cerevisiae deletion strains, locus YJR075W, strain HOC1, hits give low values 0.914 | S. cerevisiae deletion strains, locus YKL009W, strain mrt4, hits give low values 0.942 | S. cerevisiae deletion strains, locus YKL068W, hits give low values 0.984 | S. cerevisiae deletion strains, locus YKL160W, strain elf1, hits give low values 0.983 | S. cerevisiae deletion strains, locus YKL190W, strain CNB1, hits give low values 0.967 | S. cerevisiae deletion strains, locus YKR001C, strain vps1, hits give low values 1.01 | S. cerevisiae deletion strains, locus YKR026C, strain gcn3, hits give low values 0.975 | S. cerevisiae deletion strains, locus YKR091W, strain srl3, hits give low values 0.96 | S. cerevisiae deletion strains, locus YLL001W, strain dnm1, hits give low values 0.986 | S. cerevisiae deletion strains, locus YLL026W, hits give low values 0.964 | S. cerevisiae deletion strains, locus YLL041C, strain sdh2, hits give low values 0.958 | S. cerevisiae deletion strains, locus YLR027C, strain aat2, hits give low values 0.956 | S. cerevisiae deletion strains, locus YLR039C, strain RIC1, hits give low values 0.978 | S. cerevisiae deletion strains, locus YLR058C, strain SHM2, hits give low values 0.986 | S. cerevisiae deletion strains, locus YLR102C, strain apc9, hits give low values 1.01 | S. cerevisiae deletion strains, locus YLR221C, strain rsa3, hits give low values 1 | S. cerevisiae deletion strains, locus YLR258W, strain gsy2, hits give low values 0.973 | S. cerevisiae deletion strains, locus YLR262C, strain YPT6 (second series), hits give low values 0.897 | S. cerevisiae deletion strains, locus YLR262C, strain YPT6, hits give low values 0.925 | S. cerevisiae deletion strains, locus YLR268W, strain sec22, hits give low values 0.955 | S. cerevisiae deletion strains, locus YLR320W, strain mms22, hits give low values 0.991 | S. cerevisiae deletion strains, locus YLR330W, strain CHS5, hits give low values 0.997 | S. cerevisiae deletion strains, locus YLR342W, strain FKS1 (second series), hits give low values 0.937 | S. cerevisiae deletion strains, locus YLR342W, strain FKS1, hits give low values 0.958 | S. cerevisiae deletion strains, locus YLR357W, strain rsc2, hits give low values 0.989 | S. cerevisiae deletion strains, locus YLR370C, strain arc18, hits give low values 0.949 | S. cerevisiae deletion strains, locus YLR371W, strain rom2, hits give low values 1.01 | S. cerevisiae deletion strains, locus YLR384C, strain iki3, hits give low values 0.96 | S. cerevisiae deletion strains, locus YLR418C, strain cdc73, hits give low values 0.865 | S. cerevisiae deletion strains, locus YML016C, strain PPZ1, hits give low values 0.979 | S. cerevisiae deletion strains, locus YML032C, strain rad52, hits give low values 1.03 | S. cerevisiae deletion strains, locus YML120C, strain ndi1, hits give low values 0.965 | S. cerevisiae deletion strains, locus YML124C, strain tub3, hits give low values 0.991 | S. cerevisiae deletion strains, locus YMR058W, strain fet3, hits give low values 0.969 | S. cerevisiae deletion strains, locus YMR078C, strain ctf18, hits give low values 1 | S. cerevisiae deletion strains, locus YMR125W, strain sto1, hits give low values 0.964 | S. cerevisiae deletion strains, locus YMR129W, hits give low values 0.956 | S. cerevisiae deletion strains, locus YMR205C, strain PFK2, hits give low values 0.934 | S. cerevisiae deletion strains, locus YMR223W, strain ubp8, hits give low values 1.02 | S. cerevisiae deletion strains, locus YMR231W, strain pep5, hits give low values 0.974 | S. cerevisiae deletion strains, locus YMR263W, strain SAP30, hits give low values 0.961 | S. cerevisiae deletion strains, locus YMR307W, strain GAS1, hits give low values 0.953 | S. cerevisiae deletion strains, locus YNL067W, strain RPL9B, hits give low values 0.936 | S. cerevisiae deletion strains, locus YNL071W, strain lat1, hits give low values 0.952 | S. cerevisiae deletion strains, locus YNL128W, strain TEP1, hits give low values 0.964 | S. cerevisiae deletion strains, locus YNL153C, strain GIM3, hits give low values 0.982 | S. cerevisiae deletion strains, locus YNL209W, strain ssb2, hits give low values 0.992 | S. cerevisiae deletion strains, locus YNL233W, strain BNI4, hits give low values 0.971 | S. cerevisiae deletion strains, locus YNL248C, strain rpa49, hits give low values 0.962 | S. cerevisiae deletion strains, locus YNL250W, strain rad50, hits give low values 0.99 | S. cerevisiae deletion strains, locus YNL271C, strain bni1, hits give low values 1.01 | S. cerevisiae deletion strains, locus YNL298W, strain CLA4, hits give low values 1.01 | S. cerevisiae deletion strains, locus YNL307C, strain MCK1, hits give low values 0.985 | S. cerevisiae deletion strains, locus YNL322C, strain KRE1 (second series), hits give low values 0.954 | S. cerevisiae deletion strains, locus YNL322C, strain KRE1, hits give low values 0.979 | S. cerevisiae deletion strains, locus YNR049C, strain mso1, hits give low values 0.964 | S. cerevisiae deletion strains, locus YNR052C, strain pop2, hits give low values 1.04 | S. cerevisiae deletion strains, locus YOL006C, strain TOP1, hits give low values 0.828 | S. cerevisiae deletion strains, locus YOL012C, strain htz1 1.22 | S. cerevisiae deletion strains, locus YOL147C, strain pex11, hits give low values 1 | S. cerevisiae deletion strains, locus YOR001W, strain rrp6, hits give low values 0.987 | S. cerevisiae deletion strains, locus YOR061W, strain CKA2, hits give low values 0.977 | S. cerevisiae deletion strains, locus YOR069W, strain VPS5, hits give low values 0.996 | S. cerevisiae deletion strains, locus YOR070C, strain gyp1, hits give low values 0.988 | S. cerevisiae deletion strains, locus YOR080W, strain dia2, hits give low values 0.965 | S. cerevisiae deletion strains, locus YOR083W, strain WHI5, hits give low values 0.996 | S. cerevisiae deletion strains, locus YOR106W, strain vam3, hits give low values 0.965 | S. cerevisiae deletion strains, locus YOR136W, strain idh2, hits give low values 1.02 | S. cerevisiae deletion strains, locus YOR144C, strain elg1, hits give low values 0.998 | S. cerevisiae deletion strains, locus YOR184W, strain ser1, hits give low values 0.982 | S. cerevisiae deletion strains, locus YOR265W, strain rbl2, hits give low values 0.969 | S. cerevisiae deletion strains, locus YOR290C, strain snf2, hits give low values 0.949 | S. cerevisiae deletion strains, locus YOR316C, strain cot1, hits give low values 0.998 | S. cerevisiae deletion strains, locus YPL051W, strain arl3, hits give low values 0.984 | S. cerevisiae deletion strains, locus YPL055C, strain LGE1, hits give low values 0.868 | S. cerevisiae deletion strains, locus YPL078C, strain atp4, hits give low values 0.968 | S. cerevisiae deletion strains, locus YPL106C, strain sse1, hits give low values 0.989 | S. cerevisiae deletion strains, locus YPL240C, strain hsp82, hits give low values 0.968 | S. cerevisiae deletion strains, locus YPL241C, strain CIN2, hits give low values 0.974 | S. cerevisiae deletion strains, locus YPR119W, strain clb2, hits give low values 0.993 | S. cerevisiae deletion strains, locus YPR141C, strain kar3, hits give low values 0.981 | S. cerevisiae deletion strains, locus YPR163C, strain tif3, hits give low values 1 | S. cerevisiae deletion strains, locus YPR167C, strain met16, hits give low values 0.994 | S. cerevisiae deletion strains, strain wtn01, hits give low values 0.978 | S. cerevisiae strains, strain wild type, hits give low values 0.993
active: S. cerevisiae deletion strains, locus YOR270C, strain vph1, hits give low values 0.673
